TDP1 cell CPT: DT40-hTDP1 cell growth loss with CPT. chicken DT40 Tdp1-/-;hTDP1 cells + 20 nM CPT, ATP luminescence, 48 h. Potency, µM (highest dose often 46.2 µM), inactives show at the highest dose activity change, negative = growth inhibition, actives largely listed as inhibitors. actives 12% (n = 420,000). AID 686979; also: potency is read from the fitted curve at half-maximal effect; % is scaled to controls: 0 for no effect and ±100 for the full control effect; nearly all actives have a fitted effect of over 55% in size
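Chicken DT40 Tdp1-/- cells complemented with human TDP1, 400 cells/well, exposed to compounds plus 20 nM camptothecin for at least 48 h at 37 C; viability read as ATP content by CellTiter-Glo luminescence.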
TGFb SMAD3 inh: blocks TGF-b signaling. HepG2 CAGA-GFP TGF-b/SMAD3 reporter, GFP fluorescence, 18 h; TGF-beta stimulated, 500 pg/mL final. Potency, µM (titrated, usually from 46.1 µM), for inactives: at the top dose activity, negative = inhibition, actives largely listed as inhibitors. actives 1.2% (n = 410,000). AID 588855; also: potency is read from the fitted curve at half-maximal effect; % is scaled to controls: 0 for no effect and ±100 for the full control effect; nearly all actives have a fitted effect of over 65% in size
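First, reporter cells (HEPG2 CAGA-GFP) rested 2 h at 37 degrees C. Next, compounds were pinned in and TGF-beta added to 500 pg/mL final. After 18 h, GFP was imaged per cell and summed per well.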
IL1B secr inh: blocks inflammasome-driven IL-1 beta release. actives 4.7% (n = 360,000). THP-1 LPS/ATP IL-1B secretion, AlphaLISA, 16 h; hits give low values. activity change, % at 57.5 µM. AID 743279; in the data active = activity change below about -50%; inconclusive = mostly about -30% to -49%; also: % is scaled to controls: 0 for no effect and ±100 for the full control effect
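THP-1 cells pretreated 1 hr with compounds (up to 57.5 uM final), then stimulated with LPS (250 ng/mL final) plus ATP (1.25 mM final); secreted IL-1B measured by AlphaLISA after 16 hr, decreased signal indicating inhibition.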
DT40 TDP1 no CPT: qHTS for Inhibitors of human tyrosyl-DNA phosphodiesterase 1 (TDP1): qHTS in cells in absence of CPT. actives 15% (n = 420,000). DT40 Tdp1-/- hTDP1 cells, no CPT, ATP luminescence, 48 h. Potency, µM (top dose mostly 46.2 µM), inactives show top-dose activity change, negative = growth inhibition, actives largely listed as inhibitors. AID 686978, 2013; also: potency is read from the fitted curve at half-maximal effect; % is scaled to controls: 0 for no effect and ±100 for the full control effect; nearly all actives have a fitted effect of over 55% in size
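Compound effects on proliferation are scored in DT40 Tdp1-/-;hTDP1 cells in the absence of CPT. ATP levels (CellTiter-Glo luminescence) are recorded after a ≥48 hr, 37 °C incubation.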
TDP1 block: blocks human tyrosyl-DNA phosphodiesterase 1; actives 0.28% (n = 350,000); recombinant TDP1, AlphaScreen DNA substrate cleavage; Potency, µM (titrated, usually from 130 µM), inactives show top-dose activity change, negative = inhibition, usual class: inhibitors; AID 485290; Q9NUW8; also: potency is read from the fitted curve at half-maximal effect; % is scaled to controls: 0 for no effect and ±100 for the full control effect; nearly all actives have a fitted effect of over 40% in size
Target sequence (Q9NUW8 whole entry, looked up): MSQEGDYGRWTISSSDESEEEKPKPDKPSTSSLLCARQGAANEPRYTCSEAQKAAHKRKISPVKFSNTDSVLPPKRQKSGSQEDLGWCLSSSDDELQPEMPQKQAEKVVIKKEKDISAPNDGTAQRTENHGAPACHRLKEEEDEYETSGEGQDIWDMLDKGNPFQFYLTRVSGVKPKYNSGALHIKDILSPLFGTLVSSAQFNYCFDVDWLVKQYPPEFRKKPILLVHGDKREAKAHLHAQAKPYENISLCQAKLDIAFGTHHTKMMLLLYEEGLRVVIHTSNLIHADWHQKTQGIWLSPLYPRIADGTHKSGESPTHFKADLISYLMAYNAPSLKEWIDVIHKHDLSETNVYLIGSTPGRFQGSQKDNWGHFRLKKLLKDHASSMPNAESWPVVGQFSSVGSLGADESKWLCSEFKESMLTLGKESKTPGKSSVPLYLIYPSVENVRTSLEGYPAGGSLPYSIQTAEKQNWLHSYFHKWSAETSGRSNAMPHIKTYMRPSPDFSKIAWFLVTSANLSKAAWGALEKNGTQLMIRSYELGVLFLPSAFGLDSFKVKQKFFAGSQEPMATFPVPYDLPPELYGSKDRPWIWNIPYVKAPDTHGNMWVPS
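Signal: AlphaScreen proximity between streptavidin donor and anti-FITC acceptor beads on intact substrate. Reaction: Tdp1 1 nM, substrate 15 nM final, 5 min RT after 15 min compound preincubation.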
HepG2 tox: counter-screen for TGF-b inhibitors: cytotoxicity in HepG2 cells. HepG2 CAGA-GFP viability, ATP luminescence, 18 h. actives 0.76% (n = 410,000). Potency, µM (highest dose often 46.1 µM), inactives show at the highest dose activity change, negative = cytotoxicity, hits mostly cytotoxic; also: potency is read from the fitted curve at half-maximal effect
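CellTiter-Glo luminescence gave cytotoxicity after 18 hours at 37 degrees C. The cells were HepG2 CAGA-GFP in 1% FBS DMEM, stimulated with 500 pg/mL TGF-beta after compound addition. %Activity was normalised to no-cell wells (complete cell-killing) and DMSO (no toxicity), and curves were fitted and classified.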
The depositor's hits bear a star; ? = inconclusive; . = no result shown. Only some compounds are listed: those with a hit (about 18% of all), similar ones and a draw of the others. Unless noted, calls follow the shape of the dose curve; as a rule, active = well fitted curve in the direction sought with a large enough effect; inconclusive = small, poorly fitted or top-dose-only effect, or another doubt; inactive = no such curve, though single readings can be large; an effect the other way counts as inactive or inconclusive.

SMILES	TDP1 cell CPT	TGFb SMAD3 inh	IL1B secr inh	DT40 TDP1 no CPT	TDP1 block	HepG2 tox
Cc1cccc(NC(=O)CN(C)C(=O)C2CCCC2)c1C	-15%	4%	3	23%	3%	4%
O=C(CNC(=O)c1ccc2ccccc2c1)NCc1ccc(F)cc1	?	-2%	3	?	.	-6%
O=C(CSc1nc2ccccc2o1)Nc1nc(-c2ccccc2)c(-c2ccccc2)s1	18µM*	15%	0	12µM*	3%	-1%
CC(C)(C)c1ccc(CNC(=O)C2CCCN2C(=O)Nc2ccccc2)cc1 (stereo unspecified)	11%	0%	5	-21%	.	-25%
CC1(NC(=O)Cn2cc(C(F)(F)F)ccc2=O)CCS(=O)(=O)C1 (stereo unspecified)	-6%	-11%	17	-1%	-2%	-29%
Oc1ccc(/C=N\Nc2nncc(-c3ccccc3)n2)cc1	?	?	?	?	3%	-8%
Brc1ccc(C2=Nc3cccc4cccc(c34)N2)o1	6.5µM*	10%	0	8.2µM*	3%	-33%
CCOc1ccc(C(=O)Nc2cc(-c3nc4ccccc4[nH]3)ccc2C)cc1[N+](=O)[O-]	?	-21%	-50*	?	8%	-26%
CCOC(=O)C1C(=O)CC(C)(O)C(C(=O)OCC)C1c1ccc(N(CC)CC)cc1 (stereo unspecified)	-22%	-1%	-7	?	-1%	-17%
Cc1cc(C)cc(-n2nnnc2SCC(=O)Nc2cccc(NC(=O)c3ccco3)c2)c1	?	-3%	-52*	?	2%	-91%
CCOC(=O)[C@H]1[C@H]2COc3ccc(Br)cc3[C@@H]2N2C(=O)N(c3ccc(F)cc3)C(=O)[C@@]12C	18µM*	-16%	30	?	1%	-15%
Cc1ccc(CSc2nnc(-c3cccc4ccccc34)o2)cc1	.	?	.	.	45µM*	-1%
CCCCCNC(=O)C(c1cc2ccccc2o1)n1c(=O)c(-c2cc3ccccc3[nH]2)nc2ccccc21 (stereo unspecified)	?	.	2	?	.	.
Cc1ccc(S(=O)(=O)NCCc2nnc3ccc(SCc4ccc(F)cc4)nn23)cc1	16µM*	0%	.	18µM*	-3%	-35%
CC(=O)Nc1ccc(NC(=O)CSc2ncc(C(=O)Nc3ccccc3)c(=O)n2C)cc1	21µM*	-19%	1	21µM*	0%	-1%
N#Cc1cccc(OC(=O)C2CCN(C(=O)c3ccc(F)cc3)CC2)c1	-19%	0%	11	-2%	.	12%
O=C(CN1C(=O)COc2ccc(S(=O)(=O)N3CCCC3)cc21)N1CCN(c2ccc(Cl)cc2)CC1	.	?	.	.	9%	-41%
CC(=O)c1cn(CC(=O)Nc2ccccc2)c2ccccc12	15µM*	-3%	21	13µM*	0%	0%
CCOc1ccc(Nc2nc(N3CCCCC3)nc(N3CCCCC3)n2)cc1	-21%	-18%	6	?	1%	-2%
CCOc1ccccc1N1Cc2cc(C)c(C)cc2C1	26µM*	-11%	4	?	4%	-16%
Cc1cc2nc(-c3cccc(Cl)c3)c(Cc3ccccc3)n2c(C)c1Br	?	?	28	?	.	-25%
COc1cccc(C(=O)NCC(=O)N2CCC3(CC2)NCCc2[nH]cnc23)c1	-6%	11%	-9	23%	3%	-2%
O=C(CCc1nnc(CCc2ccccc2)o1)N1CCCC1c1nccs1 (stereo unspecified)	-2%	?	-9	-4%	6%	6%
Cn1cc(S(=O)(=O)N2CCCCCC2)cc1C(=O)NCc1ccc(Cl)cc1	?	?	.	?	-7%	-37%
CCc1ccc2c(c1)NC(=O)C2(C)Cc1ccc(C(F)(F)F)o1 (stereo unspecified)	23µM*	?	4	?	.	-42%
SMILES	TDP1 cell CPT	TGFb SMAD3 inh	IL1B secr inh	DT40 TDP1 no CPT	TDP1 block	HepG2 tox
CCOc1ccc(CCNC(=O)C2CCCN(S(=O)(=O)N3CC(C)CC(C)C3)C2)cc1OCC (stereo unspecified)	?	1%	6	?	2%	3%
COc1ccc(OC)c(CNC(=O)c2c(C)oc3ncn(CC(C)C)c(=O)c23)c1	?	30%	.	16µM*	6%	-23%
O=C(Nc1ccc(O)cc1)c1ccccc1OCc1ccccc1	?	?	-71*	?	3%	-10%
COc1cc(NC(=O)CN(c2cc(C)cc(C)c2)S(=O)(=O)c2c(C)noc2C)cc(OC)c1	18µM*	-5%	-5	?	3%	-7%
Cc1cccnc1NC(=O)c1c(O)c2ccccc2n(C)c1=O	?	27%	18	23µM*	3%	-28%
CCc1cc2c(=O)c(-c3ccc4c(c3)OCCO4)coc2c(CN2CCCCC2C)c1O (stereo unspecified)	1.8µM*	?	?	1.5µM*	8%	-19%
CNc1cnc(-c2ccccc2OC)cn1	-5%	2%	-11	7%	.	-3%
CCc1ccc(NC(=O)CC2C(=O)N(c3cccc(OC)c3)C(=O)N2Cc2ccco2)cc1 (stereo unspecified)	?	-11%	.	?	6%	-24%
COc1ccc2c(c1)CCN=C2Cc1ccc(OC)c(OC)c1	?	?	?	16µM*	5%	-9%

Assay outcomes deposited in PubChem BioAssay by National Center for Advancing Translational Sciences (NCATS).
